Data: PubChem BioAssay AID1159580 (chemical genetic matrix, 2015)
Values joined by “and” are separate entries in the source; they are usually repeats but may differ in a detail not shown here. Identical values can stand only once. Hit rate of the full screen: of about 5,500 compounds, about 2,000 (36%) were called active. Not shown: some 18% with an inconclusive outcome. Rule as the data show it: active = normalized growth mostly below about 0.91 (no sharp cut-off); inconclusive = no clear call, values can overlap the other calls; inactive = mostly above about 0.92. Some of the results follow.

Test: chemical genetic growth profiling, strain panel (AID 1159580);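 also: tested at 20 µM; growth read once vehicle control cultures reached saturation at 30 °C; 1 = growth at the plate median or of vehicle wells; lower values mean less growth of the strain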
Details: S. cerevisiae deletion strains, growth OD

Measured: normalized growth

CC1(C)CC[C@]2(C)CC[C@]3(C)C(=CCC4[C@@]5(C)CC[C@H](O)C(C)(C)C5CC[C@]43C)C2C1 (stereo partly specified)
inactive: locus YAL021C, strain ccr4, stronger effect = lower value 0.992 | locus YAL026C, strain drs2, stronger effect = lower value 1 | locus YAL030W, strain snc1, stronger effect = lower value 0.988 | locus YBL061C, strain skt5, stronger effect = lower value 0.986 | locus YBR009C, strain hhf1, stronger effect = lower value 1.02 | locus YBR021W, strain FUR4, stronger effect = lower value 1.07 | locus YBR023C, strain chs3, stronger effect = lower value 0.975 | locus YBR171W, strain sec66, stronger effect = lower value 0.993 | locus YBR229C, strain ROT2, stronger effect = lower value 1.01 | locus YBR231C, strain swc5, stronger effect = lower value 1 | locus YBR279W, strain paf1, stronger effect = lower value 0.991 | locus YCL011C, strain gbp2, stronger effect = lower value 0.985 | locus YCL016C, strain dcc1, stronger effect = lower value 0.99 | locus YCL029C, strain bik1, stronger effect = lower value 0.999 | locus YCL061C, strain MRC1, stronger effect = lower value 1 | locus YCL069W, strain vba3, stronger effect = lower value 0.995 | locus YCR088W, strain abp1, stronger effect = lower value 0.999 | locus YDL005C, strain med2, stronger effect = lower value 1.01 | locus YDL035C, strain GPR1, stronger effect = lower value 1.02 | locus YDL040C, strain nat1, stronger effect = lower value 1 | locus YDL074C, strain BRE1, stronger effect = lower value 1.02 | locus YDL101C, strain DUN1, stronger effect = lower value 0.997 | locus YDL185W, strain tfp1, stronger effect = lower value 0.954 | locus YDL192W, strain arf1, stronger effect = lower value 0.99 | locus YDR001C, strain nth1, stronger effect = lower value 0.994 | locus YDR069C, strain doa4, stronger effect = lower value 0.978 | locus YDR101C, strain arx1, stronger effect = lower value 1 | locus YDR137W, strain rgp1, stronger effect = lower value 1.01 | locus YDR150W, strain NUM1, stronger effect = lower value 1 | locus YDR159W, strain sac3, stronger effect = lower value 1.02 | locus YDR162C, strain NBP2, stronger effect = lower value 1.04 | locus YDR195W, strain ref2 0.965 | locus YDR297W, strain sur2, stronger effect = lower value 0.972 | locus YDR318W, strain mcm21, stronger effect = lower value 0.985 | locus YDR334W, strain swr1, stronger effect = lower value 0.996 | locus YDR335W, strain msn5, stronger effect = lower value 1 | locus YDR388W, stronger effect = lower value 0.988 | locus YDR392W, strain spt3, stronger effect = lower value 1.01 | locus YDR502C, strain sam2, stronger effect = lower value 0.986 | locus YEL003W, strain gim4, stronger effect = lower value 0.993 | locus YEL037C, strain rad23, stronger effect = lower value 0.998 | locus YEL061C, strain CIN8 (second series), stronger effect = lower value 0.987 | locus YER015W, strain faa2, stronger effect = lower value 0.988 | locus YER016W, strain bim1, stronger effect = lower value 0.995 | locus YER110C, stronger effect = lower value 0.987 | locus YER111C, strain swi4, stronger effect = lower value 0.994 | locus YER155C, strain BEM2 (second series), stronger effect = lower value 0.982 | locus YER155C, strain BEM2, stronger effect = lower value 1 | locus YER167W, strain BCK2, stronger effect = lower value 0.992 | locus YFR010W, strain ubp6, stronger effect = lower value 1.01 | locus YGL078C, strain dbp3, stronger effect = lower value 0.955 | locus YGL086W, strain mad1, stronger effect = lower value 0.987 | locus YGL167C, strain pmr1, stronger effect = lower value 0.994 | locus YGL173C, strain kem1, stronger effect = lower value 0.998 | locus YGL227W, strain vid30, stronger effect = lower value 0.986 | locus YGL240W, strain doc1, stronger effect = lower value 0.983 | locus YGL248W, strain PDE1, stronger effect = lower value 1.01 | locus YGL253W, strain hxk2, stronger effect = lower value 0.993 | locus YGR078C, strain PAC10, stronger effect = lower value 1 | locus YGR135W, strain pre9, stronger effect = lower value 0.963 | locus YGR229C, strain SMI1, stronger effect = lower value 0.989 | locus YGR252W, strain gcn5, stronger effect = lower value 1.04 | locus YHR013C, strain ard1, stronger effect = lower value 0.986 | locus YHR027C, strain rpn1, stronger effect = lower value 0.977 | locus YHR030C, strain SLT2, stronger effect = lower value 1.07 | locus YHR079C, strain IRE1 (second series), stronger effect = lower value 0.989 | locus YHR079C, strain IRE1, stronger effect = lower value 1.03 | locus YHR094C, strain hxt1, stronger effect = lower value 0.997 | locus YHR129C, strain ARP1, stronger effect = lower value 1.01 | locus YHR142W, strain chs7, stronger effect = lower value 1.04 | locus YHR200W, strain rpn10, stronger effect = lower value 0.996 | locus YIL066C, strain RNR3, stronger effect = lower value 1.02 | locus YIL073C, strain SPO22, stronger effect = lower value 0.964 | locus YIL125W, strain kgd1, stronger effect = lower value 0.947 | locus YIR030C, strain dcg1, stronger effect = lower value 0.985 | locus YJL092W, strain hpr5, stronger effect = lower value 1.01 | locus YJL095W, strain BCK1 (second series), stronger effect = lower value 0.991 | locus YJL095W, strain BCK1, stronger effect = lower value 0.995 and 1.03 | locus YJL115W, strain asf1, stronger effect = lower value 0.985 | locus YJL129C, strain trk1, stronger effect = lower value 1.02 | locus YJL134W, strain LCB3, stronger effect = lower value 0.998 | locus YJL154C, strain vps35, stronger effect = lower value 0.99 | locus YJL164C, strain tpk1, stronger effect = lower value 0.999 | locus YJL166W, strain qcr8, stronger effect = lower value 0.997 | locus YJL168C, strain set2, stronger effect = lower value 0.989 | locus YJL187C, strain SWE1 (second series), stronger effect = lower value 0.997
